“And” between values parts separate entries of the source, which are not always exact repeats. Identical values can stand only once. In all, about 310,000 compounds went through this assay and about 970 (0.31%) were called active. Only a selection was taken, and actives are over-represented in it overall. Values without a mark were called inactive.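 How the source made its calls: active means every replicate shows inhibition above about 80%, whatever the replicate mean (limit read from the data); inconclusive means mean inhibition reaches the set limit but some replicate falls short; inactive means the rest.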
Assay: growth inhibition of PfHsp90-expressing yeast, primary screen, antimalarial PfHsp90 inhibitor project, S. cerevisiae, BacTiter-Glo luminescence, single point, set 2 (AID 504621);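 further: yeast relying on Plasmodium falciparum Hsp90 in place of its own; 0% = DMSO neutral controls and 100% = 20 µM radicicol positive controls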
Details: BacTiter-Glo ATP, 48 h, at 9.4 µM, hits give high values, yeast lacking PDR1 and PDR3 efflux regulators
With `O=[N+]([O-])c1ccc(NS(=O)(=O)c2ccccc2)c(Cl)c1` the inhibition was -12%.
In the case of `O=[N+]([O-])/C=C/c1ccc2c(ccn2Cc2ccccc2)c1`, the inhibition is reported as 104% (active).
`CC(C)Cn1cnc2c(SCc3ccc(Cl)cc3)nc(N)nc21` showed an inhibition of 12.6%.
`COC(=O)CC(CC(=O)OC)n1cccc1` showed an inhibition of 10.4%.
In the case of `CCN(/N=C/c1ccccc1)c1cc(=O)n(C)c(=O)[nH]1`, the inhibition is reported as -32.6%.
In the case of `O=[N+]([O-])c1ccc(C=Nc2ccc(Cl)cc2Cl)s1`, the inhibition is reported as 110% (active).
For `O=C(Cc1ccc(Cl)c(Cl)c1)Nc1ccc(SC(F)F)cc1`, the inhibition was 12.6%.
In the case of `O=C(Cc1ccc(S(=O)(=O)N2CCOCC2)s1)Nc1ccc(Br)c(C(F)(F)F)c1`, the inhibition is reported as 0.787%.
`O=C1OCC2=C1C(c1ccc(Cl)cc1)c1cc3c(cc1O2)OCO3` (centres undefined) gave an inhibition of -15.7%.
For `CC(C)N(C(=O)[C@H]1C[C@H](CC(=O)NC(C)(C)C)C(=O)N2CCc3c([nH]c4ccc(Cl)cc34)[C@]12C)C(C)C`, the inhibition was 21.3%.
`COc1ccc(C2=Nn3c(nnc3-c3ccccc3OC)SC2)cc1OC1CCCC1` gave an inhibition of 1.24%.
Compound `COC(=O)c1ccc(COc2ccc(/C=C/C(=O)c3ccc(OC)c(CSCC(=O)O)c3)cc2OC)cc1` has an inhibition of 1.15%.
For `O=[N+]([O-])c1ccc(C=NN=Cc2ccc([N+](=O)[O-])cc2)cc1`, the inhibition was -1.39%.
Work on `COc1ccc2c(c1)C(=O)CC(c1ccccc1)O2` (centres undefined) yielded an inhibition of -30%.
For `COc1ccc2c(c1)c(=Cc1ccc(N(C)C)cc1)c1cc(-c3ccccc3)[n+](C)n12`, the inhibition was 114% (active).
Work on `CC(C)NC(=O)c1ccc(Cl)cc1Cl` yielded an inhibition of -8.78%.
In the case of `O=C(O)c1ccc(NN=CC2=C(N3CCOCC3)/C(=C/c3ccccc3)CC2)cc1`, the inhibition is reported as -30.6%.
Work on `CCN(CC)CCCC(C)n1c2nc(=O)[nH]c(=O)c-2nc2cc(Cl)ccc21` (centres undefined) yielded an inhibition of -9.23%.
`Cc1nn(-c2ncccn2)c2c1C(=O)CC(C)(C)C2Br` (centres undefined) gave an inhibition of -6.87%.
In the case of `CC(C)(C)c1cc(C(=O)N/N=C/c2ccc([N+](=O)[O-])s2)n[nH]1`, the inhibition is reported as -5.37%.
In the case of `Cc1cccc(NC(=O)c2nc(S(=O)(=O)Cc3ccccc3)ncc2Cl)c1`, the inhibition is reported as 98.3% (active).
In the case of `O=C(Nc1cccnc1)c1ccc(Cl)c([N+](=O)[O-])c1`, the inhibition is reported as 15.1%.
Work on `O=C(Nc1nnc(CCOCCOCCc2nnc(NC(=O)c3ccco3)s2)s1)c1ccco1` yielded an inhibition of 4.41%.
For `COc1cc(/C=N/O)cc(Br)c1OS(=O)(=O)c1ccc(C)cc1`, the inhibition was -10.1%.
In the case of `COc1ccc(C(=O)N(C)Cc2ccc(OC)c(OC)c2OC)cc1S(=O)(=O)N1CCOCC1`, the inhibition is reported as 5.5%.
With `CC1=C/C(=N\OS(=O)(=O)c2ccccc2)C=CC1=O` the inhibition was 100% (active).
In the case of `O=C(NCc1ccc2c(c1)OCO2)c1c(-c2ccsc2)sc2ccccc12`, the inhibition is reported as 20.1%.
`Cc1ccc2c(O)c(Cc3ccccc3)c(=O)[nH]c2n1` gave an inhibition of -3.48%.
In the case of `COc1ccc(/C=C/C(=O)c2cc(Br)ccc(=O)c2O)cc1`, the inhibition is reported as 99.7% (active).
Work on `c1ccc(NCc2cccc3ccccc23)nc1` yielded an inhibition of 3.43%.
`C=CCOC(=O)N1CCC2CC1c1cc(-c3ccc(OC)cc3)ccc12` (centres undefined) showed an inhibition of -3.16%.
For `O=C(c1ccc(-c2ccccc2)cc1)C1CCCN(C(=O)c2cncs2)C1` (centres undefined), the inhibition was 90.2% (active).
With `Cc1ccc(S(=O)(=O)N2CCN(C(=O)COC(=O)/C=C/c3cccc(Cl)c3)CC2)c(C)c1` the inhibition was 4.86%.
`Oc1ccc(-c2nc3ccccc3nc2-c2ccc(O)cc2O)c(O)c1` gave an inhibition of 6.66%.
`CN(C)S(=O)(=O)Oc1ccccc1C(=O)Nc1ccccc1Cl` showed an inhibition of 15.5%.
For `O=C(Nc1c(Br)cc2c(c1Br)Cc1cc([N+](=O)[O-])ccc1-2)C(Cl)Cl`, the inhibition was -28.5%.
For `Cc1cccc(C)c1NC(=O)C(c1ccccc1)N1CC(=O)Nc2ccccc21` (centres undefined), the inhibition was -3.52%.
With `Cc1[nH]n(-c2ccc([N+](=O)[O-])cc2)c(=O)c1C=NCCN1CCN(C(=O)c2ccccc2F)CC1` the inhibition was 86.9% (active).
Compound `CC(CN1CCOCC1)OC(=O)c1ccc(Cl)cc1Cl` (centres undefined) has an inhibition of -17.2%.
Work on `CCCCCCCCNS(=O)(=O)CCNC1CCCCC1` yielded an inhibition of 21.1%.
With `COc1ccc(Cn2cc(CN3CCS(=O)(=O)N(Cc4ccc(-c5cccc(Cl)c5)cc4)C(C)C3=O)nn2)cc1` (centres undefined) the inhibition was -24.7%.
`CCN1CCC(O)(/C=C/c2ccc(C)cc2)C(C(=O)/C=C/c2ccc(C)cc2)C1` (centres undefined) gave an inhibition of 19.6%.
In the case of `Cc1cccc(CS(=O)(=O)c2ncc(Cl)c(C(=O)Nc3ccc(F)cc3)n2)c1`, the inhibition is reported as 105% (active).
For `O=C1/C(=C\c2ccc([N+](=O)[O-])cc2)CS(=O)(=O)C/C1=C/c1ccc([N+](=O)[O-])cc1`, the inhibition was 104% (active).
In the case of `CN(O)C(=S)c1ccccc1`, the inhibition is reported as 104% (active).
For `CCNC(=O)N1CCCC(C(=O)c2ccc(-c3ccccc3)cc2)C1` (centres undefined), the inhibition was -1.67%.
`O=C(c1ccccc1)N1N=C(c2ccccc2O)CC1c1ccc(Br)cc1` (centres undefined) showed an inhibition of -6.75%.
`CC(=O)OCC1(O)CC23CCC4c5ccoc5CCC4(C)C2CCC1C3` (centres undefined) showed an inhibition of -29.4%.
Compound `COc1cc(/C=C/c2ccc(/C=C/c3cc(OC)c(OC)c(OC)c3)cc2)cc(OC)c1OC` has an inhibition of -3.68%.
For `CC(C)c1ccc(C=NNc2ccc([N+](=O)[O-])cn2)cc1`, the inhibition was -14.5%.
`CCOC(=O)C1CCCN(C(=O)CN(c2ccc(OC)cc2)S(=O)(=O)c2c(C)noc2C)C1` (centres undefined) showed an inhibition of 14.1%.
Work on `COc1ccc(-c2nc3cc(C)ccn3c2NC2CCCCC2)cc1SC1CCCCC1` yielded an inhibition of 9.74%.
In the case of `O=C(Nc1ccn(CCCNCc2ccc3[nH]ccc3c2)c(=O)n1)OCc1ccccc1`, the inhibition is reported as -7.16%.
`COCC(=O)N(C)[C@H]1C[C@H]2c3cc(Oc4ccccc4C)ccc3CCN2C(=O)[C@H]1[C@H](C)O` showed an inhibition of -8.3%.
Work on `COc1ccc(CCN2CC(C(=O)OCC(=O)NCc3ccccc3Cl)CC2=O)cc1OC` (centres undefined) yielded an inhibition of -2.54%.
With `c1ccc(CCc2ccccn2)cc1` the inhibition was 12.1%.
In the case of `O=C(Nc1ccccc1)c1ccco1`, the inhibition is reported as 1.65%.
For `Oc1c(CN2CCN(c3ccc(F)cc3)CC2)cc(Cl)c2cccnc12`, the inhibition was 136% (active).
In the case of `Oc1[nH]c2ccccc2c1N=Nc1c(F)c(F)c(F)c(F)c1F`, the inhibition is reported as -34.3%.
Work on `O=C(NNc1nc(N2CCCC2)nc(N2CCCC2)n1)c1ccccc1` yielded an inhibition of 16.9%.
With `COc1ccc(S(=O)(=O)NC(C)C(=O)Nc2cccc([N+](=O)[O-])c2)cc1` (centres undefined) the inhibition was 4.61%.
`Cc1cccnc1NC(=O)c1cccc(S(=O)(=O)N2CCN(c3ccc(F)cc3)CC2)c1` gave an inhibition of -4.19%.
`COc1ccc(Cl)cc1C=CC=Nc1ccc(S(N)(=O)=O)cc1` gave an inhibition of 4.35%.
In the case of `Cc1cc(NC(=O)C(C)SCC(=O)Nc2cccc(S(=O)(=O)N3CCCCCC3)c2)no1` (centres undefined), the inhibition is reported as -41.5%.
In the case of `COc1ccc(/C=C/C(=O)c2ccc(NS(=O)(=O)c3ccc(C)cc3)cc2)cc1O`, the inhibition is reported as -4.81%.
`Cc1ccc(/C=N/NC(=O)c2cc3ccccc3cc2O)o1` showed an inhibition of -3.13%.
With `O=C(Nc1ccccc1Cl)/C(Cl)=C(\Cl)S(=O)c1ccccc1` (centres undefined) the inhibition was 127% (active).
`Cc1ccc2nc(-c3ccncc3)cc(C(=O)Nc3ccncc3)c2c1` showed an inhibition of -8.61%.
With `O=C(CSc1ccc(-c2ccc(-n3cccn3)cc2)nn1)Nc1ccc([N+](=O)[O-])cc1` the inhibition was 2.41%.
`Cc1cccc(NC(=S)N2CCC(C(=O)c3ccc(F)cc3)CC2)c1` gave an inhibition of -3.65%.
Compound `COc1ccc2sc(-c3ccc(N(C)C)cc3)c(-c3ccc4cc[nH]c4c3)c2c1` has an inhibition of -6.56%.
`Oc1ccc(N=Nc2nccs2)c(O)c1` gave an inhibition of 4.56%.
In the case of `Cc1c(NS(=O)(=O)c2cccc(C(=O)Nc3ccc(SC(F)F)cc3)c2)c(=O)n(-c2ccccc2)n1C`, the inhibition is reported as -2.76%.
In the case of `O=C(NC1=CC(=O)c2ccccc2C1=O)c1ccccc1`, the inhibition is reported as 54.3%.
In the case of `O=C(Cn1c[n+](CC(=O)c2ccc([N+](=O)[O-])cc2)cn1)c1ccc([N+](=O)[O-])cc1`, the inhibition is reported as -20.5% and -1.84%.
For `Oc1ccccc1C1=NN(c2ccccc2)C(c2ccccc2)C1` (centres undefined), the inhibition was 106% (active).
In the case of `COc1ccc(CNCCCNCc2ccc(OC)c(OC)c2)cc1OC`, the inhibition is reported as -32.5%.
In the case of `COc1cccc(/C=N/Nc2ncc(C(F)(F)F)cc2Cl)c1O`, the inhibition is reported as 91.5% (active).
`COc1ccc(C(CNC(=O)c2cccc(S(=O)(=O)Nc3ccc(Br)cc3)c2)N(C)C)cc1` (centres undefined) showed an inhibition of 3.14%.
For `CCOc1ccc(S(=O)(=O)N2CCN(C(=O)c3oc4ccccc4c3C)CC2)cc1`, the inhibition was -16.3%.
For `CCN(C(=O)C1CCCN(c2nc(-c3ccc(OC)cc3)no2)C1)c1ccc(OC)cc1` (centres undefined), the inhibition was 103% (active).
For `Cc1ccccc1NCC(=O)N/N=C\c1ccc([N+](=O)[O-])s1`, the inhibition was -6.37%.
`COc1ccc(CNCCCn2cnc3c(OCc4ccccc4)ncnc32)cc1` gave an inhibition of 21.9%.
For `CCOC(=O)c1ccc(N2C(=O)CC(N3CCN(C(=O)c4ccccc4)CC3)C2=O)cc1` (centres undefined), the inhibition was 18.7%.
With `O=C1C(Cl)=C(Oc2ccccc2)C(=O)c2ccccc21` the inhibition was 104% (active).
In the case of `O=C(/C=C/c1cccc([N+](=O)[O-])c1)N1CCN(Cc2ccccc2)CC1`, the inhibition is reported as 0.555%.
`COc1cccc(/C=N/Nc2cc(C)nc(-c3ccccc3O)n2)c1O` gave an inhibition of -15.4%.
`Cc1cccc(-c2oc3ccc(-c4ccc5c(c4)OCO5)cc3c2C#Cc2cncn2C)c1` showed an inhibition of -2.66%.
Work on `Cc1ccc(-c2csc(C(C#N)=C(O)CN3CCN(C(=O)c4ccco4)CC3)n2)cc1` yielded an inhibition of 4.72%.

— PubChem BioAssay AID504621 (Broad Institute, 2011)
